Measurements reported in PubChem BioAssay (Tox21).
Records with an inconclusive call do not appear. A number with no mark means an inactive call. Activity calls are given as the source filed them. Calls come from the whole dose curve; as a rule, active = well fitted cell-killing curve with a large enough effect in the repeat runs; inconclusive = weak or mixed curves, or effect the other way; inactive = flat fitted curve, though single readings scatter.

Assay: qHTS RealTime-Glo MT Cell Viability Assay in HEK293 cells - 16 hour (AID 1224872); note: nearly all actives have a fitted effect of over 50% in size; for activity change, negative = cytotoxicity: top concentration of the series differs between compounds
Conditions: RealTime-Glo luminescence; series mostly up to 76.8 µM; activity change, negative = cytotoxicity: at the top concentration
Text: National Center for Advancing Translational Sciences [NCATS]
NIH Chemical Genomics Center [NCGC]
U.S. Environmental Protection Agency [EPA]
National Institutes of Environmental Health Sciences [NIEHS]
National Toxicology Program [NTP]
U.S. Food and Drug Administration [FDA]
Measure of cell viability is critical in the cell-base assay. Analysis of cell viability is necessary for the characterization of cell responses to cytotoxic drugs and environmental stress. A RealTime-Glo MT Cell Viability Assay to monitor cell viability in real time of continues cell culture during 40 hours of compound treatment was used to screen Tox21 10K library compounds in Hek293 cells. The RealTime-Glo MT Cell Viability Assay is a nonlytic, homogeneous, bioluminescent method to measure cell viability in real time using a simple, plate-based method. The assay involves adding NanoLuc luciferase and a cell-permeant prosubstrate to cells in culture. Viable cells reduce the proprietary prosubstrate to generate a substrate for NanoLuc luciferase. This substrate diffuses from cells into the surrounding culture medium, where it is rapidly used by the NanoLuc Enzyme to produce a luminescent signal. The signal correlates with the number of viable cells, making the assay well suited for cytotoxicity studies.
Tox21 Assay Protocol Summary:
The mixture of Hek293 cell suspension and reagents were dispensed at 600cells/6 ul/well in 1536-well tissue culture treated black solid bottom plates using a Multidrop dispenser. After the assay plates were incubated at a 37 C/5% CO2 incubator for 5 hours, 23 nL of compounds dissolved in DMSO, positive and negative controls was transferred to the assay plate by a pintool work station. The plates were incubated at 37 C for 40 hours. The luminescence intensity were measured at 0h, 8h, 16h, 24h, 32h and 40h time points using ViewLux plate reader during compound treatment.
% is set by controls: 0 for no effect and ±100 for the full control effect; potency is the fitted concentration of half-maximal effect.

SMILES	activity change, negative = cytotoxicity	Potency
Cc1c(Cl)cccc1Cl	1.85%	
CC(O)COC(C)(C)C (stereo not given)	3.37%	
Cc1ccc(C(C)NC(=O)[C@@H](NC(=O)OC(C)C)C(C)C)cc1 (stereo not given in full)	-7.09%	
C=C(C)C1CC=C(C)C(=O)C1 (stereo not given)	10.3%	
COCCc1ccccn1	-1.62% [at 35.3 µM]	
CCN1CCCC1CN (stereo not given)	10.8% [at 35.3 µM]	
O=Cc1cc2ccccc2o1	-4.63%	
O=C(O)CONC(=O)c1ccccc1	2.66%	
CC(=O)O[C@@H]1CC2CCC1(C)C2(C)C (stereo not given in full)	-0.966%	
C#CCN[C@@H]1CCc2ccccc21	-7.23% [at 35.3 µM]	
N#CCC(=O)NN	7.03% [at 35.3 µM]	
COC(=O)c1cccc(Cl)c1	4.86%	
O=C(O)CSCC(=O)NC1CCSC1=O (stereo not given)	0.0816% [at 35.3 µM]	
COc1cc2c(cc1OC)C(=O)C(CC1CCN(Cc3ccccc3)CC1)C2 (stereo not given)		21.3 µM (active)
CC1=C(O)C(=O)C(C)O1 (stereo not given)	2.39%	
C[C@H]1[C@@H](c2ccccc2)NC(=O)N1C	-4.1%	
CN(C)CCCO[C@@H]1[C@H]2OC(C)(C)O[C@H]2O[C@@H]1C(O)CO (stereo not given in full)	6.93% [at 35.3 µM]	
Cc1c(N)cccc1Cl	2.96%	
CN(C)CCN(C)CCO	1.58%	
CC1CC(=O)CC(C)(C)C1 (stereo not given)	13.5%	

SMILES	activity change, negative = cytotoxicity	Potency
CC(O)CC(C)O (stereo not given)	-0.493%	
CCCCCc1cccc(=O)o1	0.0651%	
CC(=O)OC(C)=O	5.23%	
CCCSSCCC	3.01%	
CCCC(=O)Nc1ccc(OCC(O)CNC(C)C)c(C(C)=O)c1 (stereo not given)	1.16% [at 35.3 µM]	
CC(S)C(C)S (stereo not given)	15.4%	
CN(C)CCOC(=O)C(c1ccccc1)C1(O)CCCC1 (stereo not given)	3.42% [at 35.3 µM]	
Cn1c(=O)c2c(ncn2CCO)n(C)c1=O	0.473% [at 35.3 µM]	
CCCCCCCCCOC(=O)CCCCC(=O)OCCCCCCC	-10.2%	
O=C(CN1CCNCC1)NC1CCCCC1	-0.679% [at 35.3 µM]	
O=C=NCC1CCCC(CN=C=O)C1 (stereo not given)	4.44%	
Nc1nnnn1-c1ccccc1	6.97% [at 35.3 µM]	
COS(=O)(=O)O	3.12%	
CC(C)=CCC/C(C)=C/COC=O	2.77%	
C=Cc1ccc(C(C)(C)C)cc1	0.67%	
CCCCSCCCC	1.52%	
CCC(=O)c1c(O)cc(O)cc1O	1.18% [at 35.3 µM]	
Cc1cc(-c2ccccc2)nnc1NCCN1CCOCC1	0.232% [at 35.3 µM]	
CCCCCCCCCCCCCCCCCCOCCO	-4.86% [at 15.8 µM]	
CC1(C)Oc2ccc(C#N)cc2[C@@H](N2CCCC2=O)[C@@H]1O	3.98% [at 35.3 µM]	
